Results published in PubChem BioAssay AID1159580 (chemical genetic matrix, 2015).
Screen size: about 5,500 compounds; about 2,000 (36%) were called active. Not shown: some 18% with an inconclusive outcome. No stated cut-off is given here; in the data, active means normalized growth mostly below about 0.91 (no sharp cut-off); inconclusive means no clear call, values can overlap the other calls; inactive means mostly above about 0.92. Some of the results follow.

Test: chemical genetic growth profiling, strain panel (AID 1159580);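 further: tested at 20 µM; growth read once vehicle control cultures reached saturation at 30 °C; 1 = growth at the plate median or of vehicle wells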
Conditions: growth OD

Measured: normalized growth

O=c1c(O)c(-c2ccccc2)oc2ccc3occc3c12
active: S. cerevisiae deletion strains, locus YJR075W, strain HOC1, stronger effect = lower value 0.861 | S. cerevisiae deletion strains, locus YKL009W, strain mrt4, stronger effect = lower value 0.793 | S. cerevisiae deletion strains, locus YKL160W, strain elf1, stronger effect = lower value 0.687 | S. cerevisiae deletion strains, locus YKR001C, strain vps1, stronger effect = lower value 0.772 | S. cerevisiae deletion strains, locus YLL001W, strain dnm1, stronger effect = lower value 0.657 | S. cerevisiae deletion strains, locus YLL026W, stronger effect = lower value 0.867 | S. cerevisiae deletion strains, locus YLR027C, strain aat2, stronger effect = lower value 0.795 | S. cerevisiae deletion strains, locus YLR058C, strain SHM2, stronger effect = lower value 0.854 | S. cerevisiae deletion strains, locus YLR102C, strain apc9, stronger effect = lower value 0.912 | S. cerevisiae deletion strains, locus YLR221C, strain rsa3, stronger effect = lower value 0.844 | S. cerevisiae deletion strains, locus YLR258W, strain gsy2, stronger effect = lower value 0.745 | S. cerevisiae deletion strains, locus YLR262C, strain YPT6 (second series), stronger effect = lower value 0.795 | S. cerevisiae deletion strains, locus YLR268W, strain sec22, stronger effect = lower value 0.77 | S. cerevisiae deletion strains, locus YLR320W, strain mms22, stronger effect = lower value 0.76 | S. cerevisiae deletion strains, locus YLR330W, strain CHS5, stronger effect = lower value 0.847 | S. cerevisiae deletion strains, locus YLR342W, strain FKS1 (second series), stronger effect = lower value 0.755 | S. cerevisiae deletion strains, locus YLR342W, strain FKS1, stronger effect = lower value 0.796 | S. cerevisiae deletion strains, locus YLR370C, strain arc18, stronger effect = lower value 0.768 | S. cerevisiae deletion strains, locus YLR371W, strain rom2, stronger effect = lower value 0.655 | S. cerevisiae deletion strains, locus YLR418C, strain cdc73, stronger effect = lower value 0.451 | S. cerevisiae deletion strains, locus YML032C, strain rad52, stronger effect = lower value 0.685 | S. cerevisiae deletion strains, locus YML120C, strain ndi1, stronger effect = lower value 0.753 | S. cerevisiae deletion strains, locus YML124C, strain tub3, stronger effect = lower value 0.899 | S. cerevisiae deletion strains, locus YMR058W, strain fet3, stronger effect = lower value 0.817 | S. cerevisiae deletion strains, locus YMR078C, strain ctf18, stronger effect = lower value 0.852 | S. cerevisiae deletion strains, locus YMR125W, strain sto1, stronger effect = lower value 0.877 | S. cerevisiae deletion strains, locus YMR129W, stronger effect = lower value 0.88 | S. cerevisiae deletion strains, locus YMR205C, strain PFK2, stronger effect = lower value 0.611 | S. cerevisiae deletion strains, locus YMR223W, strain ubp8, stronger effect = lower value 0.762 | S. cerevisiae deletion strains, locus YMR263W, strain SAP30, stronger effect = lower value 0.854 | S. cerevisiae deletion strains, locus YNL067W, strain RPL9B, stronger effect = lower value 0.863 | S. cerevisiae deletion strains, locus YNL071W, strain lat1, stronger effect = lower value 0.363 | S. cerevisiae deletion strains, locus YNL209W, strain ssb2, stronger effect = lower value 0.853 | S. cerevisiae deletion strains, locus YNL233W, strain BNI4, stronger effect = lower value 0.693 | S. cerevisiae deletion strains, locus YNL271C, strain bni1, stronger effect = lower value 0.889 | S. cerevisiae deletion strains, locus YNL298W, strain CLA4, stronger effect = lower value 0.887 | S. cerevisiae deletion strains, locus YNL307C, strain MCK1, stronger effect = lower value 0.521 | S. cerevisiae deletion strains, locus YNL322C, strain KRE1 (second series), stronger effect = lower value 0.814 | S. cerevisiae deletion strains, locus YNR052C, strain pop2, stronger effect = lower value 0.864 | S. cerevisiae deletion strains, locus YOL147C, strain pex11, stronger effect = lower value 0.703 | S. cerevisiae deletion strains, locus YOR001W, strain rrp6, stronger effect = lower value 0.826 | S. cerevisiae deletion strains, locus YOR070C, strain gyp1, stronger effect = lower value 0.806 | S. cerevisiae deletion strains, locus YOR080W, strain dia2, stronger effect = lower value 0.889 | S. cerevisiae deletion strains, locus YOR083W, strain WHI5, stronger effect = lower value 0.79 | S. cerevisiae deletion strains, locus YOR106W, strain vam3, stronger effect = lower value 0.737 | S. cerevisiae deletion strains, locus YOR136W, strain idh2, stronger effect = lower value 0.876 | S. cerevisiae deletion strains, locus YOR144C, strain elg1, stronger effect = lower value 0.823 | S. cerevisiae deletion strains, locus YOR184W, strain ser1, stronger effect = lower value 0.557 | S. cerevisiae deletion strains, locus YOR265W, strain rbl2, stronger effect = lower value 0.85 | S. cerevisiae deletion strains, locus YOR270C, strain vph1, stronger effect = lower value 0.409 | S. cerevisiae deletion strains, locus YOR290C, strain snf2, stronger effect = lower value 0.589 | S. cerevisiae deletion strains, locus YOR316C, strain cot1, stronger effect = lower value 0.881 | S. cerevisiae deletion strains, locus YPL051W, strain arl3, stronger effect = lower value 0.725 | S. cerevisiae deletion strains, locus YPL078C, strain atp4, stronger effect = lower value 0.513 | S. cerevisiae deletion strains, locus YPL106C, strain sse1, stronger effect = lower value 0.769 | S. cerevisiae deletion strains, locus YPL240C, strain hsp82, stronger effect = lower value 0.833 | S. cerevisiae deletion strains, locus YPR119W, strain clb2, stronger effect = lower value 0.888 | S. cerevisiae deletion strains, locus YPR163C, strain tif3, stronger effect = lower value 0.72 | S. cerevisiae deletion strains, locus YPR167C, strain met16, stronger effect = lower value 0.851 | S. cerevisiae deletion strains, strain wtn01, stronger effect = lower value 0.757 | S. cerevisiae strains, strain wild type, stronger effect = lower value 0.896
inactive: S. cerevisiae deletion strains, locus YKL068W, stronger effect = lower value 0.962 | S. cerevisiae deletion strains, locus YKL085W, strain MDH1 (second series), stronger effect = lower value 0.937 | S. cerevisiae deletion strains, locus YKL085W, strain MDH1, stronger effect = lower value 0.937 | S. cerevisiae deletion strains, locus YKL190W, strain CNB1, stronger effect = lower value 0.941 | S. cerevisiae deletion strains, locus YKR026C, strain gcn3, stronger effect = lower value 0.954 | S. cerevisiae deletion strains, locus YKR091W, strain srl3, stronger effect = lower value 0.974 | S. cerevisiae deletion strains, locus YLL041C, strain sdh2, stronger effect = lower value 0.948 | S. cerevisiae deletion strains, locus YLR039C, strain RIC1, stronger effect = lower value 0.878 | S. cerevisiae deletion strains, locus YLR113W, strain HOG1, stronger effect = lower value 0.893 | S. cerevisiae deletion strains, locus YLR262C, strain YPT6, stronger effect = lower value 0.946 | S. cerevisiae deletion strains, locus YLR357W, strain rsc2, stronger effect = lower value 0.87 | S. cerevisiae deletion strains, locus YLR384C, strain iki3, stronger effect = lower value 0.954 | S. cerevisiae deletion strains, locus YML016C, strain PPZ1, stronger effect = lower value 0.939 | S. cerevisiae deletion strains, locus YMR231W, strain pep5, stronger effect = lower value 1 | S. cerevisiae deletion strains, locus YMR307W, strain GAS1, stronger effect = lower value 0.687 | S. cerevisiae deletion strains, locus YNL128W, strain TEP1, stronger effect = lower value 0.911 | S. cerevisiae deletion strains, locus YNL183C, strain NPR1, stronger effect = lower value 0.884 | S. cerevisiae deletion strains, locus YNL248C, strain rpa49, stronger effect = lower value 0.953 | S. cerevisiae deletion strains, locus YNL250W, strain rad50, stronger effect = lower value 0.921 | S. cerevisiae deletion strains, locus YNL322C, strain KRE1, stronger effect = lower value 0.954 | S. cerevisiae deletion strains, locus YNR049C, strain mso1, stronger effect = lower value 0.93 | S. cerevisiae deletion strains, locus YOL012C, strain htz1 1.09 | S. cerevisiae deletion strains, locus YOR061W, strain CKA2, stronger effect = lower value 0.935 | S. cerevisiae deletion strains, locus YOR069W, strain VPS5, stronger effect = lower value 0.932 | S. cerevisiae deletion strains, locus YOR231W, strain MKK1, stronger effect = lower value 0.909 | S. cerevisiae deletion strains, locus YPL241C, strain CIN2, stronger effect = lower value 0.966 | S. cerevisiae deletion strains, locus YPL256C, strain CLN2, stronger effect = lower value 0.982 | S. cerevisiae deletion strains, locus YPR141C, strain kar3, stronger effect = lower value 0.956
